Whole data set: some 2,000 compounds, median “B-score” near -0.0024, cut for the highest 2% near 4. The entries come from a sample that favours the highest values as a whole.

For this assay, the system named is Balamuthia mandrillaris (ATCC PRA-291) trophozoites, axenic culture. The experiment in a line: primary screen, b score. The settings on record: 20 µM. On the procedure:
Screening of a clinically approved library of compounds, compiled by the Small Molecule Discovery Center (SMDC) at the UCSF, was completed at 20 µM in 0.2% DMSO. All 2,177 drugs in the library were stored as 10 mM stocks dissolved in 100% DMSO (Sigma-Aldrich) at −20°C. B. mandrillaris amoebae were resuspended in axenic medium and distributed into opaque 384-well plates (Corning) at a density of 3,000 amoebae per well using a BioMek NX liquid handler. Negative-control wells were treated with vehicle only (0.2% DMSO in axenic medium), and positive-control wells simulating total destruction of amoebae were seeded with amoeba lysate generated by 3 consecutive freeze-thaw cycles. Following 72 h of incubation, 30 µl of CellTiter Glo reagent (CTG; Promega) was added to each well. The luminescence was measured with a Promega GloMax-Multi+ plate reader at 2, 4, and 8 h after CTG addition. […] The B-score, representing a plate-based statistical approach for correcting row, column, and edge effects, was also calculated for each compound in the library (75).
Consider `[N-]=[N+]=CC(=O)OC[C@H](N)C(=O)O`, for which the B-score amounted to 4.05.

Take `CC(=O)O[C@H]1C[C@H](O[C@H]2[C@@H](O)C[C@H](O[C@H]3[C@@H](O)C[C@H](O[C@H]4CC[C@@]5(C)[C@H](CC[C@@H]6[C@@H]5C[C@@H](O)[C@]5(C)[C@@H](C7=CC(=O)OC7)CC[C@]65O)C4)O[C@@H]3C)O[C@@H]2C)O[C@H](C)[C@H]1O[C@@H]1O[C@H](CO)[C@@H](O)[C@H](O)[C@H]1O`: the B-score stood at 0.168.

The compound `O=C1C[C@@H]2OCC=C3CN4CC[C@]56c7ccccc7N1[C@H]5[C@H]2[C@H]3C[C@H]46` registered a B-score of 0.0173.

With `CC(C)C[C@H](CN)CC(=O)O`, the B-score is 1.41.

With `CN1C[C@H](CNC(=O)OCc2ccccc2)C[C@@H]2c3cccc4c3c(cn4C)C[C@H]21`, the B-score is -0.657.

Values taken from publication PMC6212833.
